Results on 40 compounds are retold here after PubChem BioAssay (NCATS).

Molecules are shown by their SMILES. Records with an inconclusive call do not appear. Entries that show only a call come without a potency. The source made the active and inactive calls. Calls follow the shape of the dose curve; as a rule, active = well fitted cell-killing curve with a large enough effect; inconclusive = small, poorly fitted or top-dose-only effect; inactive = flat fitted curve, though single readings scatter.

This assay in a line: Cellular viability qHTS for adrenocortical cancer (ACC) cell line NCI-H295R (AID 1963990). Also: nearly all actives have a fitted effect of over 60% in size. To be noted: CellTiter-Glo ATP luminescence, 48 h; series mostly up to 46.1 µM. The text has this:
PI: Naris Nilubol, MD Surgical Oncology Program, National Cancer Institute (NCI) National Institute of Health (NIH), Bethesda, Maryland Adrenocortical cancer (ACC) is a rare malignancy with poor survival outcomes and few treatment options. Currently, mitotane is the only FDA-approved therapy for ACC. Although adjuvant radiation therapy is rarely utilized, it has the potential to improve survival in select cases. Through a quantitative high-throughput drug screen (qHTS), we identified auranofin (AF), a thioredoxin reductase (TXNRD) inhibitor, as a promising candidate drug. This study aims to evaluate whether AF can enhance the efficacy of radiation therapy in the treatment of ACC. Two human ACC cell lines, SW-13 and NCI-H295R, were screened using the National Center for Advancing Translational Sciences (NCATS) Pharmaceutical Collection (NPC) and the Mechanism Interrogation PlatE (MIPE) library (~4,991 compounds). CellTiter-Glo (Cat # G7570, Promega, Madison, WI) was utilized to measure cell viability. Described herein are the results of the corresponding viability assay.
PROTOCOL TABLE (as described by Inglese J, Shamu CE and Guy RK. 2007) SEQUENCE No. (e.g., 1, 2, 3, etc.); […] (e.g., Cells, Incubation, Reagent, etc.); VALUE; DESCRIPTION. 1; Cells; 5 uL; white, solid-bottom, 1536-well tissue-culture treated plates. 2; Time; overnight culture at 37C with 5% CO2. 3; Compounds and control; 23 nL; Kalypsis pin tool (Wako USA) equipped with a 1536-well pin head to transfer to the assay plates. 4; Time; 48 hours; 37C with 5% CO2. 5; Reagent; 4 uL; CellTiter-Glo luminescent substrate mix. 6; Time; 20 min at room temperature. 7; Detection; Luminescence; ViewLux plate reader NOTES (numbers refer to Sequence numbers above) 1. NCI-H295R cells were harvested from a T175 flask and resuspended in ITS-supplemented DMEM serum-free medium at a concentration of 300 000 cells/mL. Then 5 uL of resuspended cells were dispensed into each well of white, solid-bottom, 1536-well tissue-culture-treated plates using a multidrop combi dispenser. The plates were covered with stainless steel gasket lids. 2-3. The plates were cultured overnight at 37C with 5% CO2. Twenty-three nL of compounds (eight selected concentrations from the NPC / MIPE) or positive control (10 mM stock of bortezomib) in DMSO was transferred to each well of the assay plate using a pin tool (Kalypsys, San Diego, CA, USA). The final concentration of the compounds in the 5 uL assay volume ranged from 0.5 nM to 46 uM. 4-6. After 48 hours of incubation at 37C and 5% CO2, 4 uL of CellTilter-Glo luminescent substrate mix (Promega, Madison, WI, USA) was added to each well. Then the plates were incubated for 20 minutes at room temperature. 7. After incubation, luminescence was measured using a ViewLux plate reader (PerkinElmer, Waltham, MA, USA) with a clear filter was used to measure the number of metabolically competent cells. To determine compound activity in the qHTS assay, the titration-response data for each sample was plotted and modeled by a four-parameter logistic fit yielding IC50 and efficacy (maximal response) values. Raw plate reads for each titration point were normalized relative to positive control ([…], 100% inhibition) and DMSO-only wells (basal, 0%). REFERENCES: Inglese J, Shamu CE and Guy RK, Reporting data from high throughput screening of small molecule libraries, Nature Chemical Biology, 2007, 3(8): 438-441. doi.org/10.1038/nchembio0807-438.
Turning to `Cc1cnc(NC(=O)c2cc(Oc3cnc(C(=O)N(C)C)nc3)c3cc(C)oc3c2)cn1`, the Potency result is “inactive”.

`CC(C)OC(=O)C(C(=O)OC(C)C)=C1SC=CS1`: the Potency result is “inactive”.

On to `CCCCCCCCCCCCCCCC(=O)NCCO`, for which the Potency result was “inactive”.

Regarding `CCOC(=O)C1=C[C@@H](OC(CC)CC)[C@H](NC(C)=O)[C@@H](N)C1`, the Potency entry is “inactive”.

With `CCOC(=O)c1cccc(N)c1`, the Potency result was “inactive”.

With `CC(C)c1cc(C(=O)N2Cc3ccc(CN4CCN(C)CC4)cc3C2)c(O)cc1O`, the Potency is 0.631 µM (active).

Regarding `CC(C)(C)NC(=O)[C@H]1CC[C@H]2[C@@H]3CC[C@H]4NC(=O)C=C[C@]4(C)[C@H]3CC[C@]12C`, the Potency result is “inactive”.

For the compound `COCCOc1ccc2c(c1)ncn2-c1ccc2cccc(N3CCC(N)CC3)c2n1`, the Potency is 12.6 µM (active).

`COc1ccc(CC2=NN3C([C@@H](CCc4ccccc4)[C@@H](C)O)=NC(C)C3C(=O)N2)cc1OC` (stereo not given in full): the Potency entry was “inactive”.

For `C[C@H](NC(CCc1ccccc1)C(=O)O)C(=O)N1CCC[C@H]1C(=O)O` (stereo not given in full), the Potency result was “inactive”.

On to `C#CCN(C)CC1=Cc2ccccc2Oc2ccccc21`, for which the Potency entry is “inactive”.

Take `O=C(O)CCC(=O)c1ccc(-c2ccccc2)cc1`: the Potency entry was “inactive”.

Take `CCC1(c2ccccc2)C(=O)NCNC1=O`: the Potency result is “inactive”.

`CN(C)C(=O)Oc1cccc([N+](C)(C)C)c1`: the Potency result is “inactive”.

Turning to `CC(CC(C#N)(c1ccccc1)C(C)C)N(C)C` (stereo not given), the Potency result is “inactive”.

Consider `O=C(O)CCC1CCC(c2cc(F)ccc2F)(S(=O)(=O)c2ccc(Cl)cc2)CC1` (stereo not given), for which the Potency result is “inactive”.

`CN1c2ccccc2C(=O)N2CCc3c([nH]c4ccccc34)C21` (stereo not given): the Potency was 1.78 µM (active).

On to `CC(C)NC(=O)C1CCC(n2c(NC(=O)c3ccc(F)cc3)nc3ccc(CN4CCC(C(C)(C)O)CC4)cc32)CC1` (stereo not given), for which the Potency is 10.1 µM (active).

As to `CC(C)N(CCCNC(=O)Nc1ccc(C(C)(C)C)cc1)C[C@H]1O[C@@H](n2ccc3c(N)ncnc32)[C@H](O)[C@@H]1O`, the Potency result was “inactive”.

Turning to `Cc1cc(C)c2c(c1)[C@@H](N(Cc1cc(C(F)(F)F)cc(C(F)(F)F)c1)c1nnn(C)n1)CCCN2CC1CCC(C(=O)O)CC1` (stereo not given in full), the Potency result was “inactive”.

On to `O=C(CCCCCCCCC#CI)Oc1ccccc1`, for which the Potency was 13 µM (active).

As for `CN(C)[C@@H]1C(=O)C(C(N)=O)=C(O)[C@@]2(O)C(=O)C3=C(O)c4c(O)ccc(Cl)c4[C@@H](O)[C@H]3C[C@@H]12`, the Potency entry was “inactive”.

For the compound `CCS(=O)(=O)Nc1ccc2[nH]c(O)c(C(=Nc3ccc(CN4CCCCC4)cc3)c3ccccc3)c2c1`, the Potency was 1.26 µM (active).

For the compound `C=C[C@H]1CN2CCC1C[C@@H]2C(O)c1ccnc2ccc(OC)cc12` (stereo not given in full), the Potency result was “inactive”.

For `Cc1ccc(-c2ccccc2C#N)cc1`, the Potency entry was “inactive”.

Turning to `CCOC(=O)[C@H](CCc1ccccc1)N[C@@H](C)C(=O)N1Cc2cc(OC)c(OC)cc2C[C@H]1C(=O)O`, the Potency entry was “inactive”.

`CS(=O)c1ccc(-c2nc(-c3ccc(F)cc3)c(-c3ccncc3)[nH]2)cc1` (stereo not given): the Potency result was “inactive”.

With `Cc1c(N)c(=O)n(-c2ccccc2)n1C`, the Potency entry is “inactive”.

Turning to `CN(C)Cc1ccc(-c2nc3cccc4c3n2CCNC4=O)cc1`, the Potency is 25.1 µM (active).

Regarding `COc1cc(-c2cc(-c3ccc(N4CCNCC4)cc3)cnc2C)cc(OC)c1OC`, the Potency entry was “inactive”.

Take `Cc1nc(N)nc(N)c1-c1ccc(Cl)c(Cl)c1`: the Potency was 0.13 µM (active).

As to `CCC1C(=O)OCC1Cc1cncn1C` (stereo not given), the Potency result was “inactive”.

For the compound `COc1cccc2nc(-c3cccs3)nc(NN3C(=O)C=C(C)C3=O)c12`, the Potency is 2.82 µM (active).

Consider `CCN(CC)CCn1c(=O)c(Cc2ccc(OC)cc2)nc2ccccc21`, for which the Potency entry was “inactive”.

For the compound `Cn1c(=O)n(-c2ccc(C(C)(C)C#N)cc2)c2c3cc(-c4cnc5ccccc5c4)ccc3ncc21`, the Potency is 0.0751 µM (active).

As to `Nc1ccc(S(=O)(=O)NCc2ccccc2)cc1`, the Potency result is “inactive”.

Regarding `C[C@@H]1CC(=O)NN=C1c1ccc(NN=C(C#N)C#N)cc1`, the Potency result was “inactive”.

Take `O=C(Nc1ccc(Cl)cc1)Nc1ccc(Cl)c(Cl)c1`: the Potency is 4.11 µM (active).

`CN1[C@@H]2CC(OC(=O)[C@H](CO)c3ccccc3)C[C@H]1[C@@H]1O[C@@H]12` (stereo not given in full): the Potency entry was “inactive”.

In the case of `Cc1cn([C@H]2C[C@H](F)[C@@H](CO)O2)c(=O)[nH]c1=O`, the Potency result was “inactive”.
